Reference: PubChem BioAssay (Tox21)
Values joined by “and” are separate entries in the source; they are usually repeats but may differ in a detail not shown here. Equal entries are not always repeated. Records with an inconclusive call do not appear. Some compounds were tested as several samples or in several runs, with calls that do not always agree. Active and inactive are the calls of the source. Unless noted, the call rests on the fitted dose curve; in most records, active means well fitted curve in the direction sought with a large enough effect in the repeat runs; inconclusive means weak or mixed curves; inactive means no such curve, though single readings can be large; an effect the other way counts as inactive or inconclusive.

Assays:
[1] = qHTS assay to identify small molecule antagonists of the peroxisome proliferator-activated receptor gamma (PPARg) signaling pathway - cell viability counter screen (AID 743194); further: nearly all actives have a fitted effect of over 55% in size; further: potency means the concentration at half of the fitted maximal effect
Procedure, shortened: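 Cytotoxicity counter screen in PPARg-bla HEK293H cells, same wells as reporter assay. Compounds plus 50 nM rosiglitazone (final) for 17 h at 37 C, then viability read by CellTiter-Glo luminescence.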

[2] = target: Peroxisome proliferator-activated receptor delta (Homo sapiens) (UniProt Q03181); assay: qHTS assay to identify small molecule antagonists of the peroxisome proliferator-activated receptor delta (PPARd) signaling pathway (AID 743215; active means well fitted inhibition curve with a large enough effect in the signal ratio in the repeat runs, not every such curve was filed as active; the % refers to the signal ratio; further: potency means the concentration at half of the fitted maximal effect)
Procedure, shortened: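 Plated HEK293H PPARd-bla cells rested 5 h at 37 C and 5% CO2. Compound, then agonist L165041 at 300 nM final, was added; 17 h at 37 C followed. Substrate loading, 2 h room temperature, fluorescence measured.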

[3] = qHTS assay to identify small molecule agonists of the farnesoid-X-receptor (FXR) signaling pathway - cell viability counter screen (AID 743218); further: nearly all actives have a fitted effect of over 45% in size; further: potency means the concentration at half of the fitted maximal effect
Procedure, shortened: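 Viability of FXR-bla HEK 293T cells is measured by ATP-based CellTiter-Glo luminescence following 16 h compound treatment at 37 C and a prior 2 h room-temperature beta-lactamase substrate step.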

[4] = target: Bile acid receptor (Homo sapiens) (UniProt Q96RI1); assay: qHTS assay to identify small molecule agonists of the farnesoid-X-receptor (FXR) signaling pathway (AID 743220; active means well fitted activation curve with a large enough effect in the signal ratio in the repeat runs, not every such curve was filed as active; the % refers to the signal ratio)
Procedure, shortened: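 FXR-UAS-bla HEK 293T cells carrying a UAS-driven beta-lactamase reporter were plated for 5 h at 37C/5% CO2, then exposed to DMSO-dissolved Tox21 10K compounds for 16 h at 37C. A LiveBLAzer B/G FRET substrate was loaded for 2 h at room temperature before fluorescence reading.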

[5] = qHTS assay to identify small molecule antagonists of the farnesoid-X-receptor (FXR) signaling pathway - cell viability counter screen (AID 743221; active means well fitted cell-killing curve with a large enough effect in the repeat runs, not every such curve was filed as active; further: nearly all actives have a fitted effect of over 50% in size; further: potency means the concentration at half of the fitted maximal effect)
Procedure, shortened: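 GeneBLAzer FXR-UAS-bla HEK 293T cells, compound plus chenodeoxycholic acid (50 uM final), 16 h at 37 C. CellTiter-Glo added to the same wells after the beta-lactamase read; luminescence read after 30 min at room temperature as viability.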

[6] = qHTS assay for small molecule agonists of the antioxidant response element (ARE) signaling pathway - cell viability counter screen (AID 743203; calls by dose curve; further: nearly all actives have a fitted effect of over 55% in size; further: potency means the concentration at half of the fitted maximal effect)
Procedure, shortened: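 Viability counter screen: stably transfected ARE-bla HepG2 line, 16 hrs compound exposure at 37C/5% CO2, ATP-based CellTiter-Glo luminescence measured in the reporter wells.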

[7] = qHTS assay for small molecule activators of the heat shock response signaling pathway - cell viability counter screen (AID 743209); further: nearly all actives have a fitted effect of over 50% in size; further: potency means the concentration at half of the fitted maximal effect
Procedure, shortened: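 Viability of HSE-bla HeLa cells is measured with CellTiter-Glo in the wells already used for the reporter read. Compound exposure lasts 5 h at 37 C, and luminescence is read after 30 min at room temperature.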

[8] = qHTS assay to identify small molecule agonists of the peroxisome proliferator-activated receptor delta (PPARd) signaling pathway - cell viability counter screen (AID 743211); further: nearly all actives have a fitted effect of over 55% in size; further: potency means the concentration at half of the fitted maximal effect
Procedure, shortened: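 PPARd-bla HEK293H cells (3000/well) were pre-incubated 5 h at 37 C, then exposed to compound for 17 h at 37 C. After 2 h with LiveBLAzer substrate, CellTiter-Glo was added to the same wells; luminescence read after 30 min at room temperature.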

[9] = qHTS assay to identify small molecule agonists of the vitamin D receptor (VDR) signaling pathway - cell viability counter screen (AID 743224); further: nearly all actives have a fitted effect of over 50% in size; further: potency means the concentration at half of the fitted maximal effect
Procedure, shortened: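 Compounds were pin-transferred onto VDR-bla cells plated 4 h earlier; following 16 h incubation at 37C, cell viability was quantified by CellTiter-Glo luminescence after 30 min at room temperature.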

[10] = target: Peroxisome proliferator-activated receptor gamma (Homo sapiens) (UniProt P37231); assay: qHTS assay to identify small molecule antagonists of the peroxisome proliferator-activated receptor gamma (PPARg) signaling pathway (AID 743191; calls by dose curve; further: nearly all actives have a fitted effect of over 30% in size; further: potency means the concentration at half of the fitted maximal effect)
Procedure, shortened: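 GeneBLAzer PPARg UAS-bla HEK293H cells, 5 h post-plating, exposed to compounds 17 h at 37C. LiveBLAzer B/G FRET substrate added for 1 h at room temperature; beta-lactamase reporter read by fluorescence intensity.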

[11] = qHTS assay for small molecule agonists of the antioxidant response element (ARE) signaling pathway (AID 743202; active means well fitted activation curve with a large enough effect in the signal ratio in the repeat runs, not every such curve was filed as active; the % refers to the signal ratio; further: potency means the concentration at half of the fitted maximal effect)
Procedure, shortened: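 HepG2 ARE-bla reporter line, 2,000 cells/well; 5 h preincubation 37 C/5% CO2; compound (DMSO) 16 h 37 C; B/G FRET substrate 2 h RT; fluorescence intensity.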

[12] = qHTS assay for small molecule activators of the heat shock response signaling pathway (AID 743210; active means well fitted activation curve with a large enough effect in the signal ratio in the repeat runs, with a control signal flat, not every such curve was filed as active; the % refers to the signal ratio; further: potency means the concentration at half of the fitted maximal effect;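 on activation: HeLa cells with beta-lactamase reporter driven by heat shock elements; series mostly up to about 63 µM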)
Procedure, shortened: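 Beta-lactamase reporter read-out: FRET substrate fluorescence after 2.5 h at RT, following 5 h compound treatment at 37 C of HeLa cells carrying HSE-driven bla reporter; quantitative HTS format.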

[13] = qHTS assay to identify small molecule antagonists of the peroxisome proliferator-activated receptor delta (PPARd) signaling pathway - cell viability counter screen (AID 743213); further: nearly all actives have a fitted effect of over 50% in size; further: potency means the concentration at half of the fitted maximal effect
Procedure, shortened: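 Agonist-stimulated (L165041, 300 nM final) HEK293H PPARd UAS-bla cells are exposed to compounds for 17 h at 37 C, and ATP-based luminescence (CellTiter-Glo) from the same wells reports cytotoxicity.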

[14] = target: Vitamin D3 receptor (Homo sapiens) (UniProt P11473); assay: qHTS assay to identify small molecule agonists of the vitamin D receptor (VDR) signaling pathway (AID 743222; calls by dose curve)
Procedure, shortened: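 Fluorescence from cleaved LiveBLAzer B/G FRET substrate served as readout. VDR-bla cells had been treated 16 h at 37C with test compounds in DMSO, following a 4 h settling period, and substrate was loaded for 2 h at RT.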

[15] = qHTS assay to identify small molecule that activate the aryl hydrocarbon receptor (AhR) signaling pathway - cell viability counter screen (AID 743086); further: nearly all actives have a fitted effect of over 45% in size; further: potency means the concentration at half of the fitted maximal effect
Procedure, shortened: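 HepG2-AhR-luc (HG2L7.5c1) cells, 4000/well, treated 24 h at 37 C with compound; viability measured as CellTiter-Fluor fluorescence after 30 min in the same wells as the luciferase read.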

[16] = target: Peroxisome proliferator-activated receptor delta (Homo sapiens) (UniProt Q03181); assay: qHTS assay to identify small molecule agonists of the peroxisome proliferator-activated receptor delta (PPARd) signaling pathway (AID 743212; calls by dose curve)
Procedure, shortened: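 Read-out: beta-lactamase FRET fluorescence after 2 h room-temperature incubation with LiveBLAzer B/G substrate. Cells were HEK293H carrying a UAS-bla reporter for PPARd, treated at 37 C with DMSO-dissolved compounds.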

[17] = target: Vitamin D3 receptor (Homo sapiens) (UniProt P11473); assay: qHTS assay to identify small molecule antagonists of the vitamin D receptor (VDR) signaling pathway (AID 743223; active means well fitted inhibition curve with a large enough effect in the signal ratio in the repeat runs, not every such curve was filed as active; the % refers to the signal ratio)
Procedure, shortened: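 VDR-bla cells were treated with compound plus 3 nM final 1alpha,25-dihydroxyvitamin D3 for 16 h at 37C. Beta-lactamase reporter read by B/G FRET substrate fluorescence after 2 h at room temperature. qHTS format.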

[18] = target: Bile acid receptor (Homo sapiens) (UniProt Q96RI1); assay: qHTS assay to identify small molecule antagonists of the farnesoid-X-receptor (FXR) signaling pathway (AID 743217; active means well fitted inhibition curve with a large enough effect in the signal ratio in the repeat runs, not every such curve was filed as active; the % refers to the signal ratio)
Procedure, shortened: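 Screen of the Tox21 10K library in quantitative HTS format using FXR-UAS-bla HEK 293T reporter cells. Agonist chenodeoxycholic acid, 50 uM final, added with compounds; 16 h incubation at 37 °C; beta-lactamase FRET fluorescence measured.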

Measured: Potency

Vitamin D3 receptor (Homo sapiens), sequence (P11473 whole entry, looked up): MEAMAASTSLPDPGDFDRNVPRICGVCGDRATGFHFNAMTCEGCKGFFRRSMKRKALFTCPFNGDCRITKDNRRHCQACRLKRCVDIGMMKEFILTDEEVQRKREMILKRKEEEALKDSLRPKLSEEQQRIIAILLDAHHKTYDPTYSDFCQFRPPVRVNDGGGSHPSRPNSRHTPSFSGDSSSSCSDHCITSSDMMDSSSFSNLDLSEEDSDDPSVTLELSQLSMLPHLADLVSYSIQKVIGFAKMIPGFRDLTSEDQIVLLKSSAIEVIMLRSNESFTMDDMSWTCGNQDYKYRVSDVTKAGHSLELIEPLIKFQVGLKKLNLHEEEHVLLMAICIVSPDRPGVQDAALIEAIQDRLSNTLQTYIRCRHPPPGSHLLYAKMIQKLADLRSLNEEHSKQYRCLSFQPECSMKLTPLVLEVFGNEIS
Peroxisome proliferator-activated receptor delta (Homo sapiens), sequence (Q03181 whole entry, looked up): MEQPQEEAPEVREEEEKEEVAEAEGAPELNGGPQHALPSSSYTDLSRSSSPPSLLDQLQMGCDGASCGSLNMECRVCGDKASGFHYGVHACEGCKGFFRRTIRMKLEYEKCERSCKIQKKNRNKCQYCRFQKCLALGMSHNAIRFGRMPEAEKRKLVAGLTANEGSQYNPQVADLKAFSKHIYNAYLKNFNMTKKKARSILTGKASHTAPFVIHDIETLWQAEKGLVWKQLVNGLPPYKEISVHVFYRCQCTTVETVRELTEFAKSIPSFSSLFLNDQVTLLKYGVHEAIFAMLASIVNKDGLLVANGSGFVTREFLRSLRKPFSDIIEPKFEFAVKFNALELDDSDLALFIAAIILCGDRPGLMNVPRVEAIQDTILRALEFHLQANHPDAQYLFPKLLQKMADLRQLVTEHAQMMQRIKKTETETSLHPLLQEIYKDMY
Bile acid receptor (Homo sapiens), sequence (Q96RI1 whole entry, looked up): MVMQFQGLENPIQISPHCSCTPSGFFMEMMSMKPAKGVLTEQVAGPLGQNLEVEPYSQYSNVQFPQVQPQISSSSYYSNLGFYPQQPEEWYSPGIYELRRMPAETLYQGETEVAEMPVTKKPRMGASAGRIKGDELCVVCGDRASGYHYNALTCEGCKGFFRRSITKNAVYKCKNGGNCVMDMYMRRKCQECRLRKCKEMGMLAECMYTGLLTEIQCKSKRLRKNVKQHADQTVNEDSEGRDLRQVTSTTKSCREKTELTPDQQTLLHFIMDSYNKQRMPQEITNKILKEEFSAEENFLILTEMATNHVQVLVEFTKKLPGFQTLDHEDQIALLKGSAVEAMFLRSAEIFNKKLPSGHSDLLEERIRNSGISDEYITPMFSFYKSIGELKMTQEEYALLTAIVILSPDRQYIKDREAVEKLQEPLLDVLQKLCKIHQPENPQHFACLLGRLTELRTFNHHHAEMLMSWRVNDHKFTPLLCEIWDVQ
Peroxisome proliferator-activated receptor gamma (Homo sapiens), sequence (P37231 whole entry, looked up): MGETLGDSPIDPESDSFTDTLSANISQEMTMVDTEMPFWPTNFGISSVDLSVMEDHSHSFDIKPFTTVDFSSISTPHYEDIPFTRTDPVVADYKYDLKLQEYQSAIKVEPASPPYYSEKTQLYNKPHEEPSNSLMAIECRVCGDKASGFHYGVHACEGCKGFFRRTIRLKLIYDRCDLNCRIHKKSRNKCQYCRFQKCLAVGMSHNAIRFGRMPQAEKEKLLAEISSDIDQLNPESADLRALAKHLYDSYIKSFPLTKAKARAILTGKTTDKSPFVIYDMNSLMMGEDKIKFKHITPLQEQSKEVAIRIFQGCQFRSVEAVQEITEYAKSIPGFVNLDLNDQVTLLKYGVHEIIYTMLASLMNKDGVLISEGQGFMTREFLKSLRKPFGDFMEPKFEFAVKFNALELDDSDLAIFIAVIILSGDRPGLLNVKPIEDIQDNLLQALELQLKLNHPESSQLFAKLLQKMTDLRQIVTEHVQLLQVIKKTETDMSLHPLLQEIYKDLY

O=C(N/N=C/c1ccccc1O)c1ccncc1
active: [2] 2.11 µM
inactive: [1] | [3] | [4] | [5]

CCCN(CCC)c1c([N+](=O)[O-])cc(C(F)(F)F)c(N)c1[N+](=O)[O-]
active: [1] 19.4 µM | [6] 60.9 µM | [7] 34.6 µM | [8] 19.4 µM | [3] 38.8 µM | [9] 13.8 µM

CCCCCCCC(=O)[O-].CCCCCCCC(=O)[O-].[Zn+2]
not listed: [2] | [4] | [15] | [16] | [17] | [18]
inactive: all other assays above

COc1cccc2c1C(=O)c1c(O)c3c(c(O)c1C2=O)C[C@@](O)(C(=O)CO)C[C@@H]3O[C@H]1C[C@H](N)[C@H](O[C@@H]2CCCCO2)[C@H](C)O1
active: [15] 6.68 µM
inactive: [12] | [16] | [13] | [3] | [5] | [9]

Cc1oc(-c2ccccc2)nc1CCC(=O)c1ccc(CC2SC(=O)NC2=O)cc1 (configuration not stated)
inactive: [1] | [6] | [7] | [8] | [13] | [3] | [5] | [17] | [9]
active: [11] 13.3 µM

N#CC1(c2ccc(F)cc2)CCC(=O)CC1
not listed: [8] | [15] | [17]
inactive: all other assays above

COc1cccc(N)c1
inactive: [15] | [6] | [7] | [12] | [8] | [18] | [4] | [5] | [17]

CC(C)(C)CC(C)(C)c1ccc(O)c(Cc2ccc(Cl)cc2Cl)c1
inactive: [15]
active: [6] 13.3 µM | [8] 26.6 µM | [13] 26.6 µM | [5] 33.5 µM | [9] 23.7 µM

CC(C)(C)C1CCC(CC2=C(O)c3ccccc3C(=O)C2=O)CC1 (configuration not stated)
active: [11] 2.11 µM
inactive: [6] | [7] | [12] | [8] | [16]

COC(=O)c1cc(Cl)ccc1OC
not listed: [3] | [4] | [15] | [17] | [18]
inactive: all other assays above

Nc1nc2ccccc2n1Cc1ccc(F)cc1
inactive: [6] | [7] | [16] | [13] | [3] | [5] | [14] | [9]

NC(=O)C1(N2CCCCC2)CCN(CCCN2c3ccccc3CCc3ccc(Cl)cc32)CC1
active: [1] 29.8 µM | [6] 16.8 µM | [8] 11.9 µM | [13] 18.8 µM | [2] 29.8 µM | [3] 11.9 µM | [5] 29.8 µM | [9] 29.8 µM

O=c1cc(-c2ccc(O)cc2)oc2cc(O)cc(O)c12
inactive and 17.4 µM (active): [2]
active: [10] 21.9 µM | [7] 12.3 µM
not listed: [4] | [11] | [14] | [15] | [17] | [18]
inactive: all other assays above

COC(=O)C1=C(C)NC(C)=C(C(=O)OCCc2ccc(N3CCN(C(c4ccccc4)c4ccccc4)CC3)cc2)C1c1cccc([N+](=O)[O-])c1 (configuration not stated)
not listed: [4] | [10] | [11] | [12] | [15] | [17] | [18]
inactive: all other assays above

Cc1cc(=O)oc2cc(N(C)C)ccc12
active: [12] 34.7 µM
inactive: [1] | [6] | [7] | [8] | [13] | [3] | [5] | [9]
